# Assay outcomes: PubChem BioAssay, several laboratories
# A selection: hits, their analogues and other compounds. The true share with any hit is near 6.6%.
# Mdm2-MdmX inh – human Mdm2/MdmX binding inhibition; 330,000 tested, 3% active; SaOS-2 split-luciferase Mdm2/MdmX complementation, luminescence; inhibition, % at 8 µM; O15151+Q00987;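 active = inhibition of at least 50% at 8 µM in the primary screen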
# Gli-Sufu block – blocks Gli-Sufu signaling in a luciferase reporter; 340,000 tested, 0.74% active; Sufu-KO-LIGHT fibroblasts, Gli luciferase reporter luminescence; inhibition, % at 5 µM;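 active = inhibition above about 55%, limit read from the data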;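 also: 0% = DMSO-treated cells and 100% = wells with medium but no cells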
# CSC inhib – cancer stem cell inhibition; 300,000 tested, 1.1% active; cancer stem cell-like cells viability, luminescence; inhibition, % at 7.5 µM; in the data active = inhibition above about 75%; inconclusive = no clear call, values can overlap the other calls; tested in HMLE shEcad cells
# GRIN3A LBD mod – modulators (binders) of human NR3A ligand-binding domain | NR3A LBD differential scanning fluorimetry, Tm shift; 0% = protein alone, 100% = glycine-bound protein | Tm shift relative to glycine control, % at 25 µM | 340,000 tested, 2.5% active | AID 1259313;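 active = melting temperature shift of at least 10% of the positive control shift, at one fixed dose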
# MPTP block – blocks calcium-induced mitochondrial swelling | AID 602449 | 360,000 tested, 1.4% active | isolated mouse mitochondria, Ca2+ swelling absorbance, 30 min | inhibition, % at 10 µM;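 active = inhibition of 50% or more, scaled per plate between neutral and stimulator controls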;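 also: 0% = DMSO wells given calcium and 100% = 1 mM EGTA wells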
# Beta cell apopt – beta cell apoptosis inhibition. INS-1E cytokine-induced death, ATP luminescence, 48 h; percent of positive-control rescue, neutral wells zero. protection from apoptosis, % (no concentration beside the values). 300,000 tested, 0.8% active. AID 435005;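 active = Every replicate reaches about 75%, or at least half do and their mean reaches it too, limit read from the data; inconclusive = At least half of replicates reach the limit but their mean does not; inactive = Under half of replicates reach the limit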;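 also: 0% = cytokine-treated negative control wells and 100% = positive control rescue; higher means more ATP so stronger rescue from cytokine killing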
# Mdm2-MdmX conf – confirmation of human Mdm2/MdmX interaction inhibitors; Mdm2-MdmX binding, luminescent assay; inhibition, % at 8 µM; 10,000 tested, 55% active; AID 489028; shares compounds with Mdm2-MdmX inh; in the data active = inhibition above about 40%
# FLuc counter – inhibits full-length luciferase, flagging false Mdm2/MdmX hits; shares compounds with Mdm2-MdmX inh; SaOS-2 full-length luciferase counterscreen, luminescence; inhibition, % at 8 µM; 6,200 tested, 77% active;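 active = mean inhibition at 8 µM reaching about 37%, which flags the compound as non-specific, limit read from the data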;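 also: p53-null SaOS-2 cells with luciferase driven by a doxycycline-inducible promoter; compound on cells about two nights before reading with doxycycline added after day one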
# Numbers without * were called inactive; ? = inconclusive; . = no result given.
SMILES,Mdm2-MdmX inh,Gli-Sufu block,CSC inhib,GRIN3A LBD mod,MPTP block,Beta cell apopt,Mdm2-MdmX conf,FLuc counter
C=CCOc1cccn2c(N(C)C(=O)c3ccncc3)c(CC)nc12,.,.,.,.,0,.,.,.
CC(C)N(C)C(=O)C(=O)c1cccn1-c1cccc(Cl)c1C#N,-4,-7,-5,0,1,-3,.,.
COc1ccc2cc3c(N)nn(C(=O)c4ccc(Cl)c([N+](=O)[O-])c4)c3nc2c1,83*,-15,-5,22*,1,-17,88*,57*
CN(C(=O)c1ccc(NC(=O)Cc2ccc(NC(=O)C3CCN(C(=O)CCc4ccccc4)CC3)cc2)cc1)C1CC1,-11,2,-4,-1,1,1,.,.
COc1ccc(NC(=O)C(C)N2c3cccc4cccc(c34)S2(=O)=O)cc1OC (stereo not given),23,43,8,-37,3,16,.,.
COc1cc(OC)cc(C(=O)NC(=S)Nc2cc3oc4ccccc4c3cc2OC)c1,72*,4,.,2,3,27,4,.
c1ccc(-c2noc(-c3ccc4ccccc4c3)n2)nc1,80*,62*,19,0,1,15,83*,27
COc1ccc(C(=O)Nc2ccccc2C(N)=O)cc1,-78,-52,.,5,-1,7,.,.
COc1ccc2[nH]c3c(c2c1)CC(C)NC3=O (stereo not given),78*,-11,-20,3,0,-21,74*,34
CCN1CCN(c2ccc(S(=O)(=O)N3CCCCC3)cc2NC(=O)Cc2ccc(Cl)c(Cl)c2)CC1,64*,15,-3,-3,14,14,38,80*
COC(=O)c1ccccc1S(=O)(=O)N1CCC(C(=O)NC2CCCCC2C)CC1 (stereo not given),12,-2,-10,3,-1,-3,.,.
CCOC(=O)c1sc(NC(=O)c2ccccc2C(=O)O)c(C(=O)OCC)c1C,-9,6,-1,0,2,4,.,.
CC(OC(=O)c1cn(-c2ccccc2)nc1-c1cccnc1)C(N)=O (stereo not given),26,-12,-10,-1,0,-7,.,.
CCOc1ccc(-n2nnc3c(=O)n(CC(=O)Nc4cc(C)on4)cnc32)cc1,56*,7,-6,1,2,7,2,.
O=C(Sc1ccc(Cl)cc1)c1ccccn1,10,-2,10,2,-1,-16,.,.
Cc1ccc(OCCNC(=O)c2cccc(S(=O)(=O)NCc3ccccc3)c2)cc1,60*,5,.,-9,0,.,77*,54*
Cc1n[nH]c(=S)n1/N=C/c1ccc(-c2ccc(Cl)cc2)o1,94*,3,12,0,3,1,-3,.
O=C(c1cccc(N2CCCC2=O)c1)N1CCN(c2cccc(Cl)c2)CC1,57*,7,-23,-1,0,16,68*,48*
COc1ccc(N=Cc2c(O)ccc3ccccc23)cc1,12,1,11,2,2,-4,.,.
COc1ccc(OC)c(-c2nnc3n2N=C(c2ccc(OC)c(OCC4CC4)c2)CS3)c1,80*,55,.,-1,0,35,68*,68*
CCOC(=O)c1c(C)[nH]c(C(=O)OCC(O)=C(C#N)c2nc3ccccc3[nH]2)c1C,.,1,.,8,0,.,.,.
CN(C)CCCNC(=O)c1ccc(-c2cc(O)c3ncccc3c2)cc1,55*,-5,.,-3,-1,-10,34,55*
COc1cccc(OC)c1OCc1cc(C2C3CCCC=C3C(C#N)=C(N)C2(C#N)C#N)c(C)cc1C (stereo not given),51*,3,3,-6,-4,-8,1,.
COc1ccc(C(=O)N(C)CCCC2CCCC2)cc1OC1CCN(C(C)C)CC1,55*,34,10,-3,1,13,36,72*
COc1cc(OC)c(C(=O)O/N=C(\N)c2ccccn2)cc1OC,46,-13,-9,-4,1,6,.,.
SMILES,Mdm2-MdmX inh,Gli-Sufu block,CSC inhib,GRIN3A LBD mod,MPTP block,Beta cell apopt,Mdm2-MdmX conf,FLuc counter
O=C(CCN1C(=O)/C(=C/c2ccccc2)SC1=S)N[C@@H](CO)Cc1ccccc1,89*,-2,34,-2,-1,-58,72*,50*
O=C(N/N=C/c1ccccn1)c1cc(-c2ccc3ccccc3c2)n[nH]1,7,-23,24,2,3,29,.,.
O=C(OCC(=O)N1CCc2ccccc2C1)c1cccnc1Cl,-23,-8,-8,-2,0,-1,.,.
CCOC(=O)COc1cccc2c(=O)n(CC(=O)NCc3ccc(F)cc3)ccc12,59*,49,63,2,1,4,61*,83*
CC(C)c1ccc2c(c1)C1(NN=C(c3ccccc3)S1)C(=O)N2 (stereo not given),59*,48,116*,-1,-1,74,69*,69*
Cc1ccc(N2C(=O)c3cccc4c(N5CCN(C)CC5)ccc(c34)C2=O)c2cccnc12,66*,12,17,2,.,-1,65*,57*
COc1cc(C(=O)OCC(=O)Nc2cccc(S(=O)(=O)N3CCOCC3)c2)ccc1OCC(C)C,-2,-1,-5,0,0,-1,.,.
COc1ccccc1/C=C/C(=O)OC(C)CN1CCCCC1 (stereo not given),3,-10,-3,0,-2,3,.,.
COc1ccccc1N1CCN(C(=O)NCc2ccc(Cl)cc2)CC1,24,-1,15,0,0,-4,.,.
Cc1ccc(S(=O)(=O)N2C[C@@H]3[C@H]4CC[C@H](C4)[C@@H]3[C@@H](C)[C@@H]2c2ccn(Cc3ccccc3)c2)cc1,50*,7,.,2,-2,.,9,.
Cc1ccc(C)c(NC(=O)CN(C)C(=O)CSCc2c(C)noc2C)c1,8,-4,-5,1,0,9,.,.
CC(C)Oc1ccc2c(=O)c(-c3ccccc3)coc2c1,-269,-123,3,-2,-2,7,.,.
COc1ccc(C(=O)Nc2nc3ccccc3[nH]2)cc1,56*,-83,18,2,0,.,38,83*
CCc1nc2ccc(C(=O)N3CCN(C(=O)c4ccco4)CC3)cn2c1N(C)C(=O)COc1ccccc1,.,.,.,.,-2,.,.,.
